The whole screen tested about 360,000 compounds, of which about 2,900 (0.81%) were called active.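 The calls were made as follows: active = inhibition above the mean inhibition across every tested compound plus 3 SD (cut at about 22% in these data); inactive = the rest.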 Only a selection was taken, and actives are over-represented in it overall.
What follows are compounds tested against Perilipin-5 (Homo sapiens) + 1-acylglycerol-3-phosphate O-acyltransferase ABHD5 (Homo sapiens) (UniProt Q00G26+Q8WTS1) (assay: ABHD5-PLIN5 interaction inhibitors, primary screen, cell lysate, split luciferase complementation, luminescence (AID 602281;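 also: 0% = DMSO only wells and the 100% control is not disclosed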)). Settings: Split G. princeps luciferase complementation, 4 h, at 4 µM, active compounds read high.
Chain of Perilipin-5 (Homo sapiens) + 1-acylglycerol-3-phosphate O-acyltransferase ABHD5 (Homo sapiens) (Q00G26 whole entry, looked up): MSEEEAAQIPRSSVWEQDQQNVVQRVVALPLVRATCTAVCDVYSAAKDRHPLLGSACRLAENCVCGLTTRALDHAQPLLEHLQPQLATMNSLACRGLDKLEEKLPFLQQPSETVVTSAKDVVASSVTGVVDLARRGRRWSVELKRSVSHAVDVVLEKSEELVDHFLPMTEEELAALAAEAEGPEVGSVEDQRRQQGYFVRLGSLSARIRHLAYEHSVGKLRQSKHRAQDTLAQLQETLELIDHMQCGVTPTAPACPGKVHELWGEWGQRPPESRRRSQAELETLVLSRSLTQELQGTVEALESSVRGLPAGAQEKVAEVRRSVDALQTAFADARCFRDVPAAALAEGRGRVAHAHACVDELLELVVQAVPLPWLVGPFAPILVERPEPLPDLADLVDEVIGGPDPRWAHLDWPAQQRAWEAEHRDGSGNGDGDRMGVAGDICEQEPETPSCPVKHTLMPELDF
Chain of Perilipin-5 (Homo sapiens) + 1-acylglycerol-3-phosphate O-acyltransferase ABHD5 (Homo sapiens) (Q8WTS1 whole entry, looked up): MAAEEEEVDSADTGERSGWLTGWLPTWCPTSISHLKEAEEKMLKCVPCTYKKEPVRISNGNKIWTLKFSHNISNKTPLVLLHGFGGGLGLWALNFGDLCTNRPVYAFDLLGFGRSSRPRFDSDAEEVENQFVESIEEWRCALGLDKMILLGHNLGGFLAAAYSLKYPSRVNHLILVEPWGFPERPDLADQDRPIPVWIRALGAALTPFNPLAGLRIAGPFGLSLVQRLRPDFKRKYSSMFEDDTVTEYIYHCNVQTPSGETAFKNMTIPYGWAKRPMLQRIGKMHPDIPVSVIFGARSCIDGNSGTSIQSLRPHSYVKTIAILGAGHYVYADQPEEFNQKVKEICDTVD
In the case of `C(=C\c1ccccc1)/CSc1nnc(-c2cccnc2)n1Cc1ccco1`, the inhibition is reported as 7.27% (inactive).
In the case of `COc1cccc2cc(C(C)N(CCCN3CCOCC3)C(=O)Nc3ccc(Cl)cc3)oc12` (stereo not drawn), the inhibition is reported as 7.7% (inactive).
In the case of `CCc1cccc(NC(=O)CCCN2C(=O)C(c3ccccc3)Oc3cccnc32)c1` (stereo not drawn), the inhibition is reported as -1.01% (inactive).
In the case of `Cc1cc2nc(-c3ccc(F)cc3)c(Cc3ccsc3)n2c(C)c1Br`, the inhibition is reported as -2.1% (inactive).
With `O=C(NC1CCCCC1)C(c1cc2ccccc2o1)n1c(=O)c(-c2ccco2)nc2ccccc21` (stereo not drawn) the inhibition was 78.2% (active).
With `Cc1ccc(NC(=S)N2CCN(c3ncccn3)CC2)cc1C` the inhibition was 5.22% (inactive).
In the case of `CCN(CCCNC(=O)c1ccc2c(c1)NC(=O)CN2C)c1cccc(C)c1`, the inhibition is reported as 76.6% (active).
In the case of `N#Cc1ccccc1S(=O)(=O)N1CCN(C(=O)c2cc(-c3ccccc3)nn2-c2ccccc2)CC1`, the inhibition is reported as -8.95% (inactive).
For `Cn1c(=S)sc2ccc3ccccc3c21`, the inhibition was 1.97% (inactive).
For `CC(=O)c1c(C)n(-c2ccc(N(C)C)cc2)c2ccc(OCC(N)=O)cc12`, the inhibition was -5.31% (inactive).
`COCCNC(=O)c1ccc(Cn2c(SCC(=O)NCC3CCCO3)nc3ccc(Br)cc3c2=O)cc1` (stereo not drawn) was tested, and the inhibition was -3.04% (inactive).
For `Cc1[nH]c(C)c(S(=O)(=O)N2CCN(c3cccc(C(F)(F)F)c3)CC2)c1C(=O)N1CCCCC1`, the inhibition was -3.87% (inactive).
`O=C1/C(=C\c2ccc(O)cc2)CCC1CNc1ccc(Cl)cc1` (stereo not drawn) was tested, and the inhibition was 23.7% (active).
For `COc1cc2c(C(=O)N(C)c3cc(Cl)ccc3OC)cn(C)c(=O)c2cc1OC`, the inhibition was -8.81% (inactive).
`CCOCCOC(=O)C1=C(C)N(C)C(=O)NC1c1ccccc1F` (stereo not drawn) was tested, and the inhibition was 2.63% (inactive).
With `Cc1csc(NC(=O)C2CCN(S(=O)(=O)c3ccccc3)CC2)n1` the inhibition was 2.8% (inactive).
With `CCC1(c2ccccc2)NC(=O)N(CC(=O)Nc2ccccc2C(=O)NC2CCCC2)C1=O` (stereo not drawn) the inhibition was -4.04% (inactive).
With `CCc1ccc(N(CC(=O)NCc2cccnc2)S(=O)(=O)c2ccccc2)cc1` the inhibition was 8.86% (inactive).
For `CC(C)OCCCNC(=O)CNC(=O)c1cccs1`, the inhibition was 3.5% (inactive).
In the case of `Cc1ccc2c(c1)N(CC(=O)N1CCC(C)CC1)C(=O)c1cccnc1O2`, the inhibition is reported as -5.07% (inactive).
For `COC(=O)C[C@H]1C[C@@H]2c3cc(N(C)C)ccc3O[C@@H]2[C@H](CO)O1`, the inhibition was 0.67% (inactive).
With `COc1ccccc1C(=O)Nc1nc2nc(-c3ccccc3)cc(=O)n2[nH]1` the inhibition was -1.37% (inactive).
With `Cc1ccc(NC(=O)c2cc(-c3ccc(C)o3)nc3ccccc23)nc1` the inhibition was 29% (active).
`COC(=O)Cc1ccc(N(Cc2ccccc2F)S(=O)(=O)c2ccc(Br)cc2)cc1` was tested, and the inhibition was 0.04% (inactive).
With `CCOCCCNC(=O)c1ccc(CS(=O)(=O)c2cccc(C(F)(F)F)c2)o1` the inhibition was 9.27% (inactive).
In the case of `C#CCOCCOCCOCCNc1nc(N2CCN(C(=O)C([C@@H](C)O)n3cc([C@@H](N)CCCCN)nn3)CC2)nc(N2CCN(C(=O)[C@H](CCCCN)n3cc(CN)nn3)CC2)n1` (stereo partly drawn), the inhibition is reported as 8.85% (inactive).
In the case of `CN(CC(=O)Nc1ccc(F)cc1)CC(=O)Nc1ccc(Cl)c(S(=O)(=O)N2CCOCC2)c1`, the inhibition is reported as 5.71% (inactive).
`CCOc1ccc(N(CC(=O)NCCc2ccc(OC)cc2)S(C)(=O)=O)cc1` was tested, and the inhibition was -0.93% (inactive).
For `COc1ccc(NC(=O)/C(Cl)=C(/Cl)S(=O)Cc2ccc(C)cc2)cn1` (stereo not drawn), the inhibition was 96.3% (active).
With `O=NN(CCCl)C(=O)NCCc1cccc[n+]1[O-]` the inhibition was 1.74% (inactive).
For `O=c1oc2c(CN3CCCCC3)c(O)ccc2c2c1CCCCC2`, the inhibition was -1.69% (inactive).
`COc1cc(C2/C(=C(\O)c3ccc4c(c3)CC(C)O4)C(=O)C(=O)N2Cc2ccco2)ccc1O` (stereo not drawn) was tested, and the inhibition was 11.1% (inactive).
`CC(C)CN1CCC1(C)C(=O)Nc1ccc(OC(F)F)cc1` (stereo not drawn) was tested, and the inhibition was -1.42% (inactive).
In the case of `CCc1ccccc1NC(=O)c1cc(-c2ccc3c(c2)OCO3)on1`, the inhibition is reported as -4.14% (inactive).
`Cc1[nH]c(=O)c(C(=O)/C=C/c2ccccc2)c2c1CCCC2` was tested, and the inhibition was 32.6% (active).
With `Cc1ccc(-c2nnc(C)c(N3CC(C)OC(C)C3)n2)cc1` (stereo not drawn) the inhibition was -1.84% (inactive).
`COc1ccc(C(=O)C2CCCN(C(=O)c3cc4nc(C)cc(C)n4n3)C2)cc1F` (stereo not drawn) was tested, and the inhibition was 0.49% (inactive).
For `NC(=O)C(Cc1ccccc1)NC(=O)C12CC3CC(CC(C3)C1)C2` (stereo not drawn), the inhibition was -7.59% (inactive).
`CN1CCC(=O)N([C@H](CO)Cc2ccccc2)CC1` was tested, and the inhibition was -5.42% (inactive).
For `CN(C)CCCNC(=O)/C=C/c1ccc(OCc2c(F)cccc2Cl)cc1`, the inhibition was 28.6% (active).
With `CCc1ccccc1S(=O)(=O)Cc1ccc(C(=O)NCCc2ccccc2)o1` the inhibition was 0.54% (inactive).
With `COc1ccc(NC(=O)C2=C(C)NC(=O)NC2c2ccccc2[N+](=O)[O-])cc1` (stereo not drawn) the inhibition was -1.09% (inactive).
With `CCS(=O)(=O)Nc1ccc(C(=O)NCCSc2ccccc2)cc1` the inhibition was -5.43% (inactive).
For `CCCCC(=O)N/N=C(\C)CC(=O)Nc1cc(Cl)ccc1OC`, the inhibition was 22.2% (active).
For `CC1=NN(C(C)C)C(=O)C1`, the inhibition was -11.8% (inactive).
For `Cc1csc(NC(=O)NC2(C(F)(F)F)Oc3ccccc3O2)n1`, the inhibition was 49.8% (active).
In the case of `CC1CCCN(CCCNC(=O)CN2C(=O)COc3ccc(S(=O)(=O)N4CCOCC4)cc32)C1` (stereo not drawn), the inhibition is reported as -1.77% (inactive).
With `COc1ccc(CNC(=O)c2c[nH]c3c(OC)cc(OC)cc3c2=O)cc1` the inhibition was -1.89% (inactive).
With `CC(=O)N(c1ccc2oc(=O)sc2c1)S(=O)(=O)c1ccc(C)cc1` the inhibition was 36.7% (active).
`CCOc1ccc(NC(=O)CN(C)CC(=O)Nc2cccc(Cl)c2C)cc1OCC` was tested, and the inhibition was -2.27% (inactive).
`Cc1cc(C)c(C#N)c(SCS(=O)c2ccc(C(C)(C)C)cc2)n1` (stereo not drawn) was tested, and the inhibition was 5.68% (inactive).
With `O=C1c2cccnc2C(Nc2ccc(S(=O)(=O)N3CCCCCC3)cc2)N1Cc1ccccc1` (stereo not drawn) the inhibition was -3.06% (inactive).
`c1ccc(-n2cccc2)c(N2CCCCC2)c1` was tested, and the inhibition was -0.7% (inactive).
`Cn1c(SCC(=O)NC2CCCCC2)nnc1-c1cc2ccccc2o1` was tested, and the inhibition was -2.37% (inactive).
In the case of `CCOC(=O)Cc1csc(NC(=O)CSc2nnc(-c3cccnc3)n2Cc2ccco2)n1`, the inhibition is reported as 5.88% (inactive).
`CCOC(=O)N1CCN(S(=O)(=O)c2ccc3c(c2)C(C)C(=O)N3)CC1` (stereo not drawn) was tested, and the inhibition was 2.99% (inactive).
In the case of `Cc1cc2c(c(=O)n1Cc1ccco1)C(c1ccccc1)C(C#N)=C(N)O2` (stereo not drawn), the inhibition is reported as 36.4% (active).
For `O=C(/C=C/c1ccccc1)c1ccoc1`, the inhibition was 23% (active).
